# Experimental data reported in ChEMBL document CHEMBL4888484, “Replenishing the malaria drug discovery pipeline: Screening and hit evaluation of the MMV Hit Generation Library 1 (HGL1) against asexual blood stage Plasmodium falciparum ,using a nano luciferase reporter read-out” (2022).
# The campaign covered roughly 150,000 compounds. About 540 (0.36%) showed an effect of 50% or more. This is one part of a sample in which strong results are shown more often than they occur.
# Test system: Plasmodium falciparum
# Test: Primary screen in NF54 nanoGlo assay, in single point, at 2uM, 72h; a lower Z score goes with more inhibition
# Format: functional, Erythrocyte
# Conditions: timepoint 72 hour
Compound,% Inhibition [%],Z score
Cc1ccn2c(CN3CCN([C@H]4CCN(Cc5ccccc5)C4)CC3)c(C)nc2c1,57,-7.67
Cc1cc(N)n(-c2ccc(-c3noc(-c4cc(C(C)C)on4)n3)cc2)n1,15,-3.24
CCCC(=O)N1CCN(c2cc(-n3cnc(C)c3C)ncn2)CC1,-12,1.96
CN(C)Cc1cc(CN(C)C)c(O)c(CCc2ccccc2)n1,7,-1.36
CC(NC(=O)N(C)CC1CCCO1)c1ccc(N2CCOCC2)cc1 (configuration not stated),-3,0.42
NC(=O)CC(=O)Nc1ncc(-c2ccccc2F)s1,4,-0.56
Cc1cc(NC(=O)c2ccc(Cl)c(F)c2)nc(=O)[nH]1,-4,0.38
O=C(c1ccc(F)cc1)N1CCC(N2CCS(=O)(=O)CC2)CC1,-12,1.04
c1cc(-c2ccc(N3CCNCC3)nn2)ccn1,5,-1.03
C[C@@H](O)[C@@H]1NC(=O)[C@@H](Cc2c[nH]c3ccccc23)NC1=O,5,-1.07
O=C(c1cnnn1-c1cccc(F)c1)N1CCCC12CCC2,-1,0.15
COc1cccc(CNS(=O)(=O)c2cc(-c3c(C)nn4c3NC(=O)CCC4=O)ccc2OC)c1,2,-0.21
CCCCCc1c(C)nc2[nH]n(-c3ccccc3)c(=O)c2c1O,34,2.26
Cc1ccc(C(=O)N2CCCC(C(=O)N3CCCC(c4nnc5ccccn45)C3)C2)cc1 (configuration not stated),-7,1.13
CCc1nc(C#N)cc(N2CCC[C@@H]2CS(C)(=O)=O)n1,-2,0.21
Cc1oc(-c2ccn[nH]2)cc1S(=O)(=O)Nc1cccc(Cl)c1,59,-0.35
Cc1ccc(NS(=O)(=O)c2cc(-c3nc(C)c(C)s3)sc2C)c(C)c1,-5,0.62
C=CCOC1CCN(C(=O)CCN2CCOC2=O)CC1,-4,0.57
COc1ccc(Br)cc1NC(=O)N(C)CCCn1ccnc1,8,-0.86

Compound,% Inhibition [%],Z score
CN(C)c1ccc(NC(=O)C2(N(Cc3ccccc3)C(=O)Cn3nnc4ccccc43)CCCC2)cc1,5,-0.62
Cc1cc(-c2cc(O)cc(CC[C@H]3CCCCN3)c2)ccn1,84,-8.44
CC(C)CC[C@@H](CCN1CCCC1)c1ccc(OC(C)C)cc1,2,-0.36
O=C(CCc1cccc(Cl)c1)N1CC[C@H](N2CCc3ccccc3C2)C1,-5,0.72
CCN1C(=O)c2ccccc2N2C(=O)CC[C@@]12C(=O)Nc1nccs1,8,-0.95
CCc1ccc([C@H]2NCCc3[nH]cnc32)nc1,55,-5.21
NC(=O)CO[C@H]1CCOC[C@H]1NC(=O)c1ccc(Oc2ccccc2)o1,4,-0.64
CCOC(=O)c1nc(NCC2CCN(Cc3ccccc3F)CC2)c2ccccc2n1,-6,1.09
C[C@H](Nc1nc2nonc2n2nnnc12)c1ccccc1,27,-3.54
CCc1nc2cc(N3CCC(C(=O)Nc4ccc5c(c4)OCO5)CC3)cnc2nc1CC,73,-0.75
COC1CCC(CCNCc2ccccc2)CC1 (configuration not stated),-15,2.25
OC1(c2csc(CN3CCOCC3)n2)CCN(Cc2ccccn2)CC1,-9,1.39
COc1ccnc(-c2ccc(F)c3cccnc23)c1,-4,0.58
CC(=O)Nc1c(-c2ccc(F)cc2)c(C)nn1-c1ccc(C(=O)Nc2cccc(F)c2)cc1,-5,0.93
CC(=O)N(CC[C@]1(Cc2ccccc2Cl)CCOC(C)(C)C1)Cc1ccco1,32,1.22
O=C(CC(c1ccccc1)c1ccccc1)N1CC(=O)N2CCc3ccccc3[C@@H]2C1,39,-5.29
COc1ccc(NC(=O)C2(N(Cc3nc(-c4ccccc4)cs3)C(=O)Cn3nnc4ccccc43)CCCCC2)cc1,55,-6.2
CCN(CC)Cc1cnc2c(C(=O)N(C)C3Cc4ccccc4C3)cnn2c1,-6,0.83
Cc1cc(CS(=O)(=O)[C@@H](C)C(=O)NCc2ccccc2)on1,-12,2.41

Compound,% Inhibition [%],Z score
O=C(Nc1cccc(Cl)c1)Nc1nnc2cccc(Cl)n12,-18,2.03
CCCc1nc(NC[C@H]2CC[C@H](CO)CC2)no1,-12,1.18
COc1ccc(S(=O)(=O)N2CCOC[C@H](Oc3ccccc3)C2)cc1,31,-3.47
COc1cc(C(=O)Nc2cccc(-c3nc(C)cc(=O)[nH]3)c2)ccc1OCc1cscn1,-2,0.29
Cc1cccc2ncnc(N(C)[C@@H](C)Cc3ccc(O)cc3)c12,77,-16.2
Cc1cc(-c2ccccc2)[n+]2ccccc2n1,-15,2.36
CC1(C)CN(C(=O)c2c(O)cnc3c(F)cccc23)C1C1CCCO1 (configuration not stated),-4,0.64
O=c1nc2n(nc1-c1ccccc1)C1(CCC1)Nc1ccccc1-2,54,-13.48
Cc1cccc(C(=O)N=C(N)Nc2nc3ccccc3s2)c1,-8,0.72
O=C(CN1C(=O)N[C@]2(CCc3cc(Cl)ccc32)C1=O)c1ccc2c(c1)OCO2,0,-0.01
O=C(N1CCCN(C2CCC2)CC1)C1(c2ccccc2)CCOCC1,-14,2.36
O=C(Nc1cccc2ccccc12)C1CCN(c2cc(-c3ccc(F)cc3)ncn2)CC1,-2,0.24
CCc1nc2cc(N3CCC(C(=O)N[C@@H](C)CC)CC3)cnc2nc1CC,-9,1.42
Cc1ccc(-c2cc(C(=O)NC3CC3)nn2C)cc1,-10,1.31
Nc1c(S(=O)(=O)c2ccc(Cl)cc2)c2nc3ccccc3nc2n1Cc1ccc(Cl)cc1,-9,0.81
O=C1NC(=O)c2ccc3c4c(ccc1c24)C(=O)N(c1ccccc1)C3=O,73,-8.98
COc1cc(C)c2[nH]c3c(c(=O)c2c1)CN(CC(=O)Nc1ccc2c(c1)OCCO2)CC3,52,-1.23
O=c1[nH]nc(-c2ccc(Cl)cc2)c2cn(-c3ccc(Cl)cc3)nc12,-14,1.65
